# Data as given in PubChem BioAssay AID1159580 (chemical genetic matrix, 2015).
# About 2,000 (36%) of roughly 5,500 compounds were called active. Roughly 18% stayed inconclusive and do not appear here. This is one part of the list. A number with no mark means an inactive call. Rule as the data show it: active = normalized growth mostly below about 0.91 (no sharp cut-off); inconclusive = no clear call, values can overlap the other calls; inactive = mostly above about 0.92.
# Assay: chemical genetic growth profiling, strain panel (AID 1159580);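 also: tested at 20 µM; growth read once vehicle control cultures reached saturation at 30 °C; 1 = growth at the plate median or of vehicle wells; lower values mean less growth of the strain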
# Settings: growth OD
compound,measurement,setting,value
C1N2CN3CN1CN(C2)C3,normalized growth,"S. cerevisiae deletion strains, locus YJR075W, strain HOC1, active compounds read low",0.986
same,normalized growth,"S. cerevisiae deletion strains, locus YKL009W, strain mrt4, active compounds read low",0.834 (active)
same,normalized growth,"S. cerevisiae deletion strains, locus YKL068W, active compounds read low",0.976
same,normalized growth,"S. cerevisiae deletion strains, locus YKL085W, strain MDH1 (second series), active compounds read low",0.987
same,normalized growth,"S. cerevisiae deletion strains, locus YKL085W, strain MDH1, active compounds read low",0.987
same,normalized growth,"S. cerevisiae deletion strains, locus YKL160W, strain elf1, active compounds read low",0.973
same,normalized growth,"S. cerevisiae deletion strains, locus YKL190W, strain CNB1, active compounds read low",0.98
same,normalized growth,"S. cerevisiae deletion strains, locus YKR001C, strain vps1, active compounds read low",0.965
same,normalized growth,"S. cerevisiae deletion strains, locus YKR026C, strain gcn3, active compounds read low",0.997
same,normalized growth,"S. cerevisiae deletion strains, locus YKR091W, strain srl3, active compounds read low",0.985
same,normalized growth,"S. cerevisiae deletion strains, locus YLL001W, strain dnm1, active compounds read low",0.93
same,normalized growth,"S. cerevisiae deletion strains, locus YLL026W, active compounds read low",0.993
same,normalized growth,"S. cerevisiae deletion strains, locus YLL041C, strain sdh2, active compounds read low",0.983
same,normalized growth,"S. cerevisiae deletion strains, locus YLR027C, strain aat2, active compounds read low",0.996
same,normalized growth,"S. cerevisiae deletion strains, locus YLR039C, strain RIC1, active compounds read low",0.899
same,normalized growth,"S. cerevisiae deletion strains, locus YLR058C, strain SHM2, active compounds read low",0.976
same,normalized growth,"S. cerevisiae deletion strains, locus YLR102C, strain apc9, active compounds read low",0.968
same,normalized growth,"S. cerevisiae deletion strains, locus YLR113W, strain HOG1, active compounds read low",0.906
same,normalized growth,"S. cerevisiae deletion strains, locus YLR221C, strain rsa3, active compounds read low",0.965
same,normalized growth,"S. cerevisiae deletion strains, locus YLR258W, strain gsy2, active compounds read low",0.994
same,normalized growth,"S. cerevisiae deletion strains, locus YLR262C, strain YPT6 (second series), active compounds read low",0.959
same,normalized growth,"S. cerevisiae deletion strains, locus YLR262C, strain YPT6, active compounds read low",0.889
same,normalized growth,"S. cerevisiae deletion strains, locus YLR268W, strain sec22, active compounds read low",0.957
same,normalized growth,"S. cerevisiae deletion strains, locus YLR320W, strain mms22, active compounds read low",0.961
same,normalized growth,"S. cerevisiae deletion strains, locus YLR330W, strain CHS5, active compounds read low",0.985
same,normalized growth,"S. cerevisiae deletion strains, locus YLR342W, strain FKS1 (second series), active compounds read low",0.991
same,normalized growth,"S. cerevisiae deletion strains, locus YLR342W, strain FKS1, active compounds read low",0.982
same,normalized growth,"S. cerevisiae deletion strains, locus YLR357W, strain rsc2, active compounds read low",0.971
same,normalized growth,"S. cerevisiae deletion strains, locus YLR370C, strain arc18, active compounds read low",0.988
same,normalized growth,"S. cerevisiae deletion strains, locus YLR371W, strain rom2, active compounds read low",0.98
same,normalized growth,"S. cerevisiae deletion strains, locus YLR384C, strain iki3, active compounds read low",0.989
same,normalized growth,"S. cerevisiae deletion strains, locus YLR418C, strain cdc73, active compounds read low",0.934
same,normalized growth,"S. cerevisiae deletion strains, locus YML016C, strain PPZ1, active compounds read low",0.983
same,normalized growth,"S. cerevisiae deletion strains, locus YML032C, strain rad52, active compounds read low",0.932
same,normalized growth,"S. cerevisiae deletion strains, locus YML120C, strain ndi1, active compounds read low",0.967
same,normalized growth,"S. cerevisiae deletion strains, locus YML124C, strain tub3, active compounds read low",0.982
same,normalized growth,"S. cerevisiae deletion strains, locus YMR058W, strain fet3, active compounds read low",0.998
same,normalized growth,"S. cerevisiae deletion strains, locus YMR078C, strain ctf18, active compounds read low",0.947
same,normalized growth,"S. cerevisiae deletion strains, locus YMR125W, strain sto1, active compounds read low",0.975
same,normalized growth,"S. cerevisiae deletion strains, locus YMR129W, active compounds read low",0.992
same,normalized growth,"S. cerevisiae deletion strains, locus YMR205C, strain PFK2, active compounds read low",0.959
same,normalized growth,"S. cerevisiae deletion strains, locus YMR223W, strain ubp8, active compounds read low",0.966
same,normalized growth,"S. cerevisiae deletion strains, locus YMR231W, strain pep5, active compounds read low",0.992
same,normalized growth,"S. cerevisiae deletion strains, locus YMR263W, strain SAP30, active compounds read low",0.97
same,normalized growth,"S. cerevisiae deletion strains, locus YMR307W, strain GAS1, active compounds read low",0.994
same,normalized growth,"S. cerevisiae deletion strains, locus YNL067W, strain RPL9B, active compounds read low",0.966
same,normalized growth,"S. cerevisiae deletion strains, locus YNL071W, strain lat1, active compounds read low",0.973
same,normalized growth,"S. cerevisiae deletion strains, locus YNL128W, strain TEP1, active compounds read low",0.981
same,normalized growth,"S. cerevisiae deletion strains, locus YNL153C, strain GIM3, active compounds read low",0.968
same,normalized growth,"S. cerevisiae deletion strains, locus YNL183C, strain NPR1, active compounds read low",0.972
same,normalized growth,"S. cerevisiae deletion strains, locus YNL209W, strain ssb2, active compounds read low",0.986
same,normalized growth,"S. cerevisiae deletion strains, locus YNL233W, strain BNI4, active compounds read low",0.99
same,normalized growth,"S. cerevisiae deletion strains, locus YNL248C, strain rpa49, active compounds read low",0.982
same,normalized growth,"S. cerevisiae deletion strains, locus YNL250W, strain rad50, active compounds read low",0.834 (active)
same,normalized growth,"S. cerevisiae deletion strains, locus YNL271C, strain bni1, active compounds read low",0.959
same,normalized growth,"S. cerevisiae deletion strains, locus YNL298W, strain CLA4, active compounds read low",0.923
same,normalized growth,"S. cerevisiae deletion strains, locus YNL307C, strain MCK1, active compounds read low",0.989
same,normalized growth,"S. cerevisiae deletion strains, locus YNL322C, strain KRE1 (second series), active compounds read low",0.983
same,normalized growth,"S. cerevisiae deletion strains, locus YNL322C, strain KRE1, active compounds read low",0.982
same,normalized growth,"S. cerevisiae deletion strains, locus YNR049C, strain mso1, active compounds read low",0.994
same,normalized growth,"S. cerevisiae deletion strains, locus YNR052C, strain pop2, active compounds read low",0.956
same,normalized growth,"S. cerevisiae deletion strains, locus YOL006C, strain TOP1, active compounds read low",0.931
same,normalized growth,"S. cerevisiae deletion strains, locus YOL012C, strain htz1",1.62
same,normalized growth,"S. cerevisiae deletion strains, locus YOL147C, strain pex11, active compounds read low",0.98
same,normalized growth,"S. cerevisiae deletion strains, locus YOR001W, strain rrp6, active compounds read low",1.01
same,normalized growth,"S. cerevisiae deletion strains, locus YOR061W, strain CKA2, active compounds read low",0.957
same,normalized growth,"S. cerevisiae deletion strains, locus YOR069W, strain VPS5, active compounds read low",0.998
same,normalized growth,"S. cerevisiae deletion strains, locus YOR070C, strain gyp1, active compounds read low",0.992
same,normalized growth,"S. cerevisiae deletion strains, locus YOR080W, strain dia2, active compounds read low",0.994
same,normalized growth,"S. cerevisiae deletion strains, locus YOR083W, strain WHI5, active compounds read low",0.961
same,normalized growth,"S. cerevisiae deletion strains, locus YOR106W, strain vam3, active compounds read low",0.986
same,normalized growth,"S. cerevisiae deletion strains, locus YOR136W, strain idh2, active compounds read low",0.989
same,normalized growth,"S. cerevisiae deletion strains, locus YOR144C, strain elg1, active compounds read low",0.984
same,normalized growth,"S. cerevisiae deletion strains, locus YOR184W, strain ser1, active compounds read low",1.02
same,normalized growth,"S. cerevisiae deletion strains, locus YOR231W, strain MKK1, active compounds read low",0.794 (active)
same,normalized growth,"S. cerevisiae deletion strains, locus YOR265W, strain rbl2, active compounds read low",0.993
same,normalized growth,"S. cerevisiae deletion strains, locus YOR270C, strain vph1, active compounds read low",0.958
same,normalized growth,"S. cerevisiae deletion strains, locus YOR290C, strain snf2, active compounds read low",0.914
same,normalized growth,"S. cerevisiae deletion strains, locus YOR316C, strain cot1, active compounds read low",0.968
same,normalized growth,"S. cerevisiae deletion strains, locus YPL051W, strain arl3, active compounds read low",0.984
same,normalized growth,"S. cerevisiae deletion strains, locus YPL055C, strain LGE1, active compounds read low",0.977
same,normalized growth,"S. cerevisiae deletion strains, locus YPL078C, strain atp4, active compounds read low",0.965
same,normalized growth,"S. cerevisiae deletion strains, locus YPL106C, strain sse1, active compounds read low",0.967
same,normalized growth,"S. cerevisiae deletion strains, locus YPL240C, strain hsp82, active compounds read low",0.993
same,normalized growth,"S. cerevisiae deletion strains, locus YPL241C, strain CIN2, active compounds read low",1.08 [resistant] (active)
same,normalized growth,"S. cerevisiae deletion strains, locus YPL256C, strain CLN2, active compounds read low",0.948
same,normalized growth,"S. cerevisiae deletion strains, locus YPR119W, strain clb2, active compounds read low",0.983
same,normalized growth,"S. cerevisiae deletion strains, locus YPR141C, strain kar3, active compounds read low",0.95
same,normalized growth,"S. cerevisiae deletion strains, locus YPR163C, strain tif3, active compounds read low",0.984
same,normalized growth,"S. cerevisiae deletion strains, locus YPR167C, strain met16, active compounds read low",0.978
same,normalized growth,"S. cerevisiae deletion strains, strain wtn01, active compounds read low",0.959
same,normalized growth,"S. cerevisiae strains, strain wild type, active compounds read low",0.989
